Bioassay records deposited in PubChem BioAssay by several laboratories.
CYP2C19 inhib: blockers of cytochrome P450 2C19 activity – biochemical, luminescence, ADME assay, primary screen; P33261; CYP2C19 Supersomes, luciferin-H EGE luminescence, 30 min; inhibition, % at 5 µM; 96,000 compounds, 21% hits;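 active = CYP2C19 inhibition above a set limit at 5 µM in the primary screen, cut at about 50% in these data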;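 note: plate controls were negative control wells for no effect and 2.5 mM tranylcypromine positive control for full effect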
CYP2C9 activ: human CYP2C9 activators, primary screen, biochemical, luminescence; Cytochrome P450 2C9 (Homo sapiens), P11712; recombinant CYP2C9, luciferin-H conversion; stronger effect = higher value; factor 1 = untreated enzyme, 0 = blocked; activation factor at 5 µM; 96,000 compounds, 1.4% hits; AID 1024, 2008;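 active = activation factor of 2 or more for CYP2C9 at a 5 µM dose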;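 note: 0 = sulfaphenazole-blocked wells and 1 = vehicle-only wells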
Target sequence (P11712 whole entry, looked up): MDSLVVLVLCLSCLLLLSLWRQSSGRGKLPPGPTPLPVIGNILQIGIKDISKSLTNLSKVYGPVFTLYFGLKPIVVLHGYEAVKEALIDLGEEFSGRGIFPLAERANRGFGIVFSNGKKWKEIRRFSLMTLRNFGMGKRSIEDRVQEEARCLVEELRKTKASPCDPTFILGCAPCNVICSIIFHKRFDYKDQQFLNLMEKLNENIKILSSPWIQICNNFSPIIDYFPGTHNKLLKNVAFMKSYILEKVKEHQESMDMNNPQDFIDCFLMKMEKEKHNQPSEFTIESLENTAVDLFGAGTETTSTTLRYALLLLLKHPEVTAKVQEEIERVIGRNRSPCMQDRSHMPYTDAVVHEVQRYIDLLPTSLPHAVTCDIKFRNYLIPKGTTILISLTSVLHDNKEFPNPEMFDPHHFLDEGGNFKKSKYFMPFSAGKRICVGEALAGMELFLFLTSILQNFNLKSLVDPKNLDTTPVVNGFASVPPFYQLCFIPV
PostGolgi ctrl: growth inhibition of yeast control strain, primary screen, counter-screen for post-Golgi transport modulator project; efflux-deficient yeast background strain, growth absorbance A615, 16 h; inhibition, % at 10 µM; 98,000 compounds, 5% hits
PostGolgi yeast: phenotypic screen on post-Golgi transport, primary screen | post-Golgi transport phenotypic cell assay | 98,000 compounds, 0.9% hits | AID 739, 2007 | inhibition, % at 10 µM;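 note: yeast cells grown in 1536-well plates; yeast grown about 18 h at 30C before absorbance read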
CYP2C9 inhib: blockers of cytochrome P450 2C9 activity – biochemical, luminescence, ADME assay, primary screen. CYP2C9 Supersomes, luciferin-H conversion. P11712. inhibition, % at 5 µM. 96,000 compounds, 20% hits;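 active = blocking of liver enzyme CYP2C9 beyond about 50% at 5 µM, limit read from the data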
CYP2C19 activ: human CYP2C19 activators, primary screen, biochemical, luminescence; recombinant CYP2C19, luciferin-H EGE luminescence; stronger effect = higher value; 0 = fully inhibited enzyme, 1 = untreated enzyme; activation factor at 5 µM; 96,000 tested, under 10 active; AID 1025, 2008;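 active = activation factor of at least 2 at 5 µM in the primary screen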;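 note: 0 = wells with 2.5 mM tranylcypromine and 1 = vehicle-only wells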
* marks the source's active call; other numbers are inactive results; . = no result shown. Only some compounds are listed: those with a hit (about 32% of all), similar ones and a draw of the others. Cut-off read from the data, not from the text of the source, unless noted: active = inhibition above about 30%; inactive = the rest.

SMILES	CYP2C19 inhib	CYP2C9 activ	PostGolgi ctrl	PostGolgi yeast	CYP2C9 inhib	CYP2C19 activ
O=C1CCC(=O)N1CC(=O)N1c2ccccc2Sc2ccccc21	1	1.1	7	-7	-14	1
COc1ccc(Cn2nnnc2CN2CCc3ccccc32)cc1	99*	0.1	-9	2	92*	0
COc1ccc(-c2nn(C)c(=O)c3ccccc23)cc1NC(=O)COc1ccc(C)cc1	26	0.8	-2	6	17	0.7
CCN(CC1COc2ccccc2O1)C(=S)Nc1ccccc1 (centres undefined)	56*	0.6	18	-1	42	0.4
CCOc1cc(S(=O)(=O)NC2CCCCC2)ccc1F	80*	0.4	10	-3	60*	0.2
CC(=O)C1=C(C)Nc2ncnn2C1c1ccc(Cl)cc1 (centres undefined)	64*	0.4	0	-2	59*	0.4
COCCNC(=S)NC1CC2CCCC(C1)N2Cc1ccco1 (centres undefined)	46	0.8	-11	-3	17	0.5
COc1ccc(Cl)cc1S(=O)(=O)N1CCN(C(=O)c2ccco2)CC1	94*	1.1	1	-4	-12	0.1
CC(C)[C@H](NC(=O)c1ccccc1)C(=O)OCC(=O)N1CCc2ccccc2C1	-12	1.3	-5	9	-33	1.1
CCOC(=O)c1[nH]cnc1C(=O)Nc1cccc(N)n1	-13	1.2	.	.	-17	1.1
COc1ccccc1N1CCN(C(=O)CSc2nc(C)c(Cc3ccccc3)c(=O)[nH]2)CC1	23	0.7	-3	0	26	0.8
CC1CCN(c2ncnc3c2cnn3-c2ccccc2)CC1	18	0.8	32*	5	21	0.8
CC(C)(C)c1ccc(/C=C/C(=O)NC2=NCCS2)cc1	15	1.1	13	-5	-13	0.8
COc1cccc(NC(=O)CSc2nnc(-c3ccoc3C)n2-c2ccccc2)c1	33	0.4	12	5	59*	0.7
C=C(C)CNC(=S)N/N=C(\C)c1ccc(-n2ccnc2)cc1	100*	0	-2	-1	100*	0
CCn1c(SCC(=O)N2CCCC2)nc2ccccc2c1=O	5	0.7	12	-5	31	1
CCN(CC(=O)Nc1c(C(=O)OC)[nH]c2ccc(Cl)cc12)c1ccc2c(c1)OCO2	88*	0	57*	19	97*	0.1
O=C(CCC(NC(=O)OCc1ccccc1)C(=O)OCC(=O)N1CCCCC1)OCC(=O)N1CCCCC1 (centres undefined)	83*	0.1	1	-3	92*	0.2
CCOC(=O)CNS(=O)(=O)c1ccc(C(=O)O)cc1	2	1	22	-19	5	1
Cc1ccc(S(=O)(=O)NCCN2CCOCC2)cc1	20	1.1	3	-2	-6	0.8
CCOc1cc(C)c(C(C)C)cc1S(=O)(=O)NCc1ccccn1	22	1.1	19	1	-12	0.8
N#CC1=C(N)Oc2c(ccc3ccccc23)C1c1ccsc1 (centres undefined)	33	0.6	49*	-2	39	0.7
COc1ccc(/C=C2\CCc3ccccc3C2=O)cc1Cn1nc(C)cc1C	90*	0.5	22	-7	53*	0.1
Cc1ccc(-n2c(SCC(=O)NCC3CCCO3)nnc2-c2ccoc2C)cc1 (centres undefined)	85*	0.8	20	-9	24	0.2
O=C1Nc2ccc(NS(=O)(=O)c3cccs3)c3cccc1c23	89*	0.1	-5	-3	89*	0.1
CC(=O)c1ccc(OCCCN2CCCCC2)cc1	66*	0.3	-2	16	69*	0.3
COc1ccc(C(c2nnnn2CCc2ccccc2)N2CCN(C3CCCC3)CC2)cc1OC (centres undefined)	-8	0.9	18	8	12	1.1
Cc1ccc2nc(/C(C#N)=C\c3ccc(N4CCCCC4)c([N+](=O)[O-])c3)[nH]c2c1	56*	0.4	4	4	59*	0.4
